Compound activity deposited in PubChem BioAssay by The Scripps Research Institute Molecular Screening Center.
Only some compounds are listed: those with a hit (about 3.5% of all), similar ones and a draw of the others.
FBW7 activator = human FBW7 E3 ligase activation, primary screen | 650,000 tested, 0.13% active | AlphaScreen FBW7–phospho-cyclin E peptide binding, activator screen | normalized activity (activation), % at 26.1 µM; in the data active = normalized activity above about 1.9%;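 note: purified mutant Fbw7 with reduced substrate affinity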
TEAD-YAP block = TEAD-YAP interaction inhibition; HEK-TIYL cells, TEAD-Gal4/YAP UAS-luciferase luminescence; inhibition, % at 9.12 µM; 640,000 tested, 1.4% active; AID 1259422; in the data active = inhibition above about 32%
GPR151 activ = activators of human GPR151. Q8TDV0. PathHunter beta-arrestin GPR151 cells, luminescence. activation, % at 11.2 µM. 650,000 tested, 1% active. AID 1508602; in the data active = activation above about 4.9%
MITF primary = human MITF inhibition, primary screen; O75030; AlphaScreen MITF homodimerization, bead proximity signal; inhibition, % at 2.6 µM; 650,000 tested, 0.91% active; AID 1259374; in the data active = inhibition above about 50%
Target sequence (O75030 whole entry, looked up): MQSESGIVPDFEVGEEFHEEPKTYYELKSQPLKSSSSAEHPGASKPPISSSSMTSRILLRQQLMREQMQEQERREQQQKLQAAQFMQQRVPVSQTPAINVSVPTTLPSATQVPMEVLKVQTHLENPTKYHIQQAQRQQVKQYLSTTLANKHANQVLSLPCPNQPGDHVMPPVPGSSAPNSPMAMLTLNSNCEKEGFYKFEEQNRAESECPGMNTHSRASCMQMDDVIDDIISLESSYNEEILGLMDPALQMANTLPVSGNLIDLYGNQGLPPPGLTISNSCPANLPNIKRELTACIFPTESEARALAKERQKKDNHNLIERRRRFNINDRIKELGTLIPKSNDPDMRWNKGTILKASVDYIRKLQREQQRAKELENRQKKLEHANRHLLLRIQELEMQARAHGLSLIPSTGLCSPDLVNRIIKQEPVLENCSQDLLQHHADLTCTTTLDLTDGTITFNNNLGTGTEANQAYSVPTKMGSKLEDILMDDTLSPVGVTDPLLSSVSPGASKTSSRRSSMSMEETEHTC
Large screens that a line does not name were inactive.

O=C(NCc1ccncc1)c1cc2cc(C3(O)CCN(CC4CC=CCC4)CC3)ccc2o1 (stereo not given)	none
COC(CN(C)S(=O)(=O)c1cc(Br)cc2c1N(C(C)=O)CC2)OC	none
COc1ccc(NC(=O)c2ccco2)c(NC(=O)COc2ccc([N+](=O)[O-])cc2)c1	none
COc1ccccc1C1C=C(c2cccnc2)Nc2ncnn21 (stereo not given)	none
CCN(CC)C(=O)N1c2ccccc2CCc2ccccc21	TEAD-YAP block 41.9
ClCc1nc2cc3ccccc3cc2[nH]1	TEAD-YAP block 40.3
CC(C)n1cnc2c(NC3CC3)nc(Nc3nccc4ccccc34)nc21	none
O=c1oc2c(ccc3c(O)cccc32)c2c1CCCC2	TEAD-YAP block 45
COc1ccc(C(=O)Nn2c(SCC(=O)c3ccc(Cl)cc3)nc3ccccc3c2=O)cc1	TEAD-YAP block 77
COc1ccc(NC(=O)CN2C(=O)C(c3ccc(Cl)cc3)=NC23CCCCC3)cc1	none
N#Cc1c(N)nc(SCC(=O)NCc2ccccc2)c(C#N)c1-c1ccccc1Cl	TEAD-YAP block 58
Cc1cc(NC(=O)c2cc([N+](=O)[O-])ccc2Cl)ccc1NC(=O)c1ccccc1	none
CC1CCN(c2ccc3nc4ccccc4c(=O)n3n2)CC1	TEAD-YAP block 76
Cc1nc2c(o1)NC(N)=C(C#N)C21CCSCC1	none
CC(=O)NC1(c2ccc(F)cc2)CCN(CC(=O)NC2CCCC2)CC1	none
COCCNC(=O)C(OC(=O)c1ccco1)c1ccccc1OC (stereo not given)	FBW7 activator 1.9
O=C1CCC/C(=N\NC(=O)C2COc3ccccc3O2)C1 (stereo not given)	none
Cc1ccc(-n2c3c(cc(C(=O)Nc4cccc(F)c4)c2=O)C(=O)CCC3)cc1	none
CC(=O)O/N=C(\N)c1nonc1N1CCOCC1	FBW7 activator 1.9
CC(=O)Nc1ccc(C(=O)NCC(=O)OCc2ccc(C(=O)c3ccccc3)cc2)cc1	TEAD-YAP block 44
COc1ccc(NC(=O)CCN2CCOCC2)cc1	none
COc1ccc2nc3oc(C(=O)N4CCN(c5ccc([N+](=O)[O-])cc5)CC4)cc3cc2c1	none
Cc1sc(NC(=O)c2ccccc2Cl)c(C#N)c1C	FBW7 activator 2.6
COc1ccc(C2C3=C(Nc4ncnn42)c2ccccc2OC3c2ccc(SC)cc2)cc1 (stereo not given)	none
COCCN1C(=O)c2ccccc2C(C(=O)Nc2nc3ccc(OC)cc3s2)C1c1ccc(F)cc1 (stereo not given)	none
COc1cc(Nc2cc(Nc3nccc4ccccc34)ncn2)cc(OC)c1OC	TEAD-YAP block 48.8
c1ccc(OCCNc2ncnc3nc(-c4ccc(N5CCOCC5)nc4)[nH]c23)cc1	FBW7 activator 11
Cc1ccccc1C(=O)N/N=C/c1ccc(O)c(Br)c1	TEAD-YAP block 71.1
CCN1C(=O)CC(C(=O)Nc2ccc(Cl)cc2)SC1=Nc1ccc(OC)cc1 (stereo not given)	TEAD-YAP block 38
Cc1cc(N2CCN(c3ccccc3F)CC2)nc(-c2ccccc2)n1	none
CCC(C)OC(=O)COc1ccc2c(=O)c(Oc3ccc(OC)cc3)coc2c1 (stereo not given)	none
COc1ccc(CCNC(=O)N2CCN(Cc3nc4ccccc4[nH]3)CC2)cc1	none
O=C1/C(=C/c2ccccc2)SC(=S)N1N1C(=O)c2ccccc2C1=O	none
Cc1sc2ncnc(SCc3cc(=O)oc4cc(O)c(O)cc34)c2c1C	MITF primary 64
CC(=O)c1ccc(-c2ccc(/C=C3/SC(=S)NC3=O)o2)cc1	MITF primary 74.2
Cc1ncc(-c2ccncc2)c(C2CCCN(C(=O)c3cnn4cccnc34)C2)n1 (stereo not given)	none
CC(C)(C)C1CCc2c(nc3sc(C(=O)c4ccc(F)cc4)c(N)c3c2-c2cccs2)C1 (stereo not given)	none
CCc1ccc(NC(=O)COC(=O)c2cc(=O)c3cc(F)ccc3o2)cc1	FBW7 activator 2.8
COCCOC(=O)c1[nH]c2c(c1C)C(=O)CC(c1cccs1)C2 (stereo not given)	TEAD-YAP block 48.9
Cc1ccc2nc(C)c(C(=O)NN=C3CCCCCC3)n2c1	TEAD-YAP block 58
COc1ccc(CCNc2nc(-c3ccc(C(=O)NC4CC4)cc3)nc3c2ncn3CCN2CCCC2=O)cc1	TEAD-YAP block 39
CNS(=O)(=O)c1cccc(C(=O)OCC(=O)c2cc(C)n(CC3CCCO3)c2C)c1 (stereo not given)	TEAD-YAP block 56.9
CC(=O)n1c(=O)oc2cc(Cl)ccc21	none
COCCn1c(C)cc(C(=O)COC(=O)c2ccc[nH]c2=O)c1C	TEAD-YAP block 62
O=C(O)C1CCN(c2cnccn2)CC1	none
COc1ccccc1NC(=O)c1ccccc1NC(=O)c1cc(OC)c(OC)c(OC)c1	TEAD-YAP block 54.9
COc1cccc2oc(-c3ccccc3)cc(=O)c12	TEAD-YAP block 60
CC(=O)c1cccc(-c2ccc(/C=C3\C(=O)NC(=O)C(C#N)=C3C)o2)c1	none
Cc1nnc(SCc2csc(-c3ccccc3)n2)n1N	none
O=C(c1ccc(I)cc1)N1CCCc2ccccc21	none
O=C(Nc1cccc(C(F)(F)F)c1)c1ccc([N+](=O)[O-])o1	TEAD-YAP block 35.8
CCC(C)C(=O)N1CCC(C(=O)Nc2ccc(-c3nc4ccccc4o3)cc2)CC1 (stereo not given)	none
Cc1nc(NCC2CC2)sc1-c1ccn(CCN2CCOCC2)n1	none
c1cc(-n2cnc3c(NCCN4CCOCC4)nc(N4CCOCC4)nc32)cs1	TEAD-YAP block 55.8
COc1ccccc1NC(=O)CSc1nc2n[nH]c(C)c2c(=N)n1-c1cccc(C)c1	none
Cc1nn(C)c(C)c1-c1nc(NCCOc2ccccc2)c2ncn(-c3ccccc3)c2n1	none
COCCNCCOc1ccc(C)cc1Cl	none
N[C@H](Cc1cccc(F)c1)c1nc2ncc(-c3ccncc3)cc2[nH]1	TEAD-YAP block 48.2
COc1cc(C(=O)N/N=C/c2cccc(Br)c2)cc(OC)c1OC	TEAD-YAP block 60.4
CC1(C)C(=O)Nc2ccccc2N1C(=O)CCl	TEAD-YAP block 48
Cn1c(=O)c2c(nc(N3CCCCCC3)n2CCSc2nc3ccccc3s2)n(C)c1=O	none
Cn1c(/C=N/Nc2nc3ccccc3[nH]2)nc2ccccc21	TEAD-YAP block 40
CCOC(=O)N1CCC(Nc2ncnc3c2cnn3-c2ccc(C)cc2C)CC1	TEAD-YAP block 39
CCn1c(SCC(=O)Nc2ccc(C)cc2)nc2ccccc21	none
Cc1nc2cc(-c3ccccc3)nn2c(N)c1-c1ccccc1	TEAD-YAP block 37
O=[N+]([O-])c1cccc(S(=O)(=O)N2CCCC(c3nc(-c4cccs4)no3)C2)c1 (stereo not given)	FBW7 activator 3.0
Nc1c2c3c(c(O)ccc3[nH]c1=O)C(=O)c1ccccc1-2	TEAD-YAP block 36.7
COc1cccc(OCc2nc3ccc(-c4ccnc(N)n4)cc3[nH]2)c1	TEAD-YAP block 50
O[C@@H]1[C@@H](O)C=C2CCN3Cc4cc5c(cc4[C@H]1C23)OCO5 (stereo not given in full)	TEAD-YAP block 82
O=C(CSc1ccc(-c2ccc(-n3ccnc3)cc2)nn1)N1CCc2ccccc21	FBW7 activator 2.3
Cc1ccc(NC(=O)NCc2noc3ccccc23)nc1	none
CC(C)NC(=O)C1CCN(C(=O)N2CCOc3ccccc32)CC1	none
